# In the library only some 3% were active in any assay of this set; here they are far more common.
# KAT2A inh = blocks human GCN5L2 histone acetyltransferase; Q92830; GCN5L2 HAT assay, ThioGlo1 CoA-SH fluorescence; Potency, µM (series often up to 58.9 µM), inactives show at the highest dose activity change, negative = inhibition, usual class: inhibitors; hit rate 0.21% among 390,000; AID 504327
# Target sequence (Q92830 whole entry, looked up): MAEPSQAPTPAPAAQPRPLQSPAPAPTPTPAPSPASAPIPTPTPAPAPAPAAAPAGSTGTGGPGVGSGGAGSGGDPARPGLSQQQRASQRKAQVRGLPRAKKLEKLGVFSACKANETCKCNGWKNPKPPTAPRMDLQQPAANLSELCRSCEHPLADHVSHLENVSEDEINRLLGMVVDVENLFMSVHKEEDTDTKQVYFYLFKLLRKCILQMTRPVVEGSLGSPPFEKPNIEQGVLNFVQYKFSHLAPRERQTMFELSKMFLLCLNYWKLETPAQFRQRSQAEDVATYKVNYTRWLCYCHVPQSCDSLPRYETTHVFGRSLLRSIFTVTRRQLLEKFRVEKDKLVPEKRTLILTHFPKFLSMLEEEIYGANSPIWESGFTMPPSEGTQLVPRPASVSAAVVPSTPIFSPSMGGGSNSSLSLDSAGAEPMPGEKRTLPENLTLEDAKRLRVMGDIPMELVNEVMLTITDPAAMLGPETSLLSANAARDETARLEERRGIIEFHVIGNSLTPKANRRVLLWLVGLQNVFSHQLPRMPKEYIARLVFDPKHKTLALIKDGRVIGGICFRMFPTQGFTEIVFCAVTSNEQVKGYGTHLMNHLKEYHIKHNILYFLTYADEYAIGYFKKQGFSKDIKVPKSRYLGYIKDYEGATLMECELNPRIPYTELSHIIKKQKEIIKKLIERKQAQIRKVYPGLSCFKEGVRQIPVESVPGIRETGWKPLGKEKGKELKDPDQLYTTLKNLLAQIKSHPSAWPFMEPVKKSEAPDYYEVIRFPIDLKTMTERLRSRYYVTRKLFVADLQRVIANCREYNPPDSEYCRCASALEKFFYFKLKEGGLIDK
#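 Preincubate 20nM GCN5L2 with compound 15 min, RT → add 50uM ThioGlo1 + 75uM H3(1-25) + 70uM acetyl-CoA → read fluorescence 0 and 20 min. Primary qHTS; fluorescent artifacts likely.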
# ALOX12 inh = blocks human arachidonate 12S-lipoxygenase; purified 12hLO, xylenol orange hydroperoxide absorbance; Potency, µM (series often up to 108 µM), without a hit: top-dose activity change, negative = inhibition, hits mostly inhibitors; hit rate 1.1% among 580,000
#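 Hydroperoxide product was detected by ferrous iron/xylenol orange as the 573 to 405 nm absorbance ratio. Arachidonic acid at 40 uM (final) was turned over for 30 min at room temperature by 150 nM human 12hLO, pH 7.0 Hepes buffer, after 15 min compound preincubation.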
# PLK1 PBD block = PLK1 (human) polo-box domain binding inhibition; Potency, µM, for the others: max response, negative = inhibition, actives largely listed as inhibitors; Plk1 PBD binding of FITC phosphopeptide, fluorescence polarization; AID 720504; hit rate 2.8% among 360,000; further: series mostly up to about 57 µM; nearly all actives have a fitted effect of over 65% in size
# VDR inh = blocks the human vitamin D receptor; P11473; hit rate 0.93% among 400,000; VDR-SRC2-3 peptide fluorescence polarization, 2 h; Potency, µM, without a hit: max response, negative = inhibition, usual class: inhibitors
#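 Fluorescence polarization assay measuring small-molecule disruption of VDR binding to the coregulator peptide SRC2-3. Compounds were pin-transferred (23 nl) into the reagent mix and incubated 2 h at room temperature before reading.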
# * marks the source's active call; other numbers are inactive results; ? = inconclusive; . = not tested or not shown; [ ] = dose if it differs, or a comment. The call rests on the fitted dose curve; in most records, active means well fitted curve in the direction sought with a large enough effect; inconclusive means small, poorly fitted or top-dose-only effect, or another doubt; inactive means no such curve, though single readings can be large; an effect the other way counts as inactive or inconclusive. On the % scale 0 is the no-effect control and ±100 the full control effect; potency means the concentration at half of the fitted maximal effect.
SMILES,KAT2A inh,ALOX12 inh,PLK1 PBD block,VDR inh
COc1cccc2c(N/N=C/c3ccc(O)c(O)c3)cc(C)nc12,-12%,20µM*,-4%,-12%
COc1ccc(C2CCCN2Cc2cc(=O)oc3c(C)c(C)ccc23)cc1 (stereo unspecified),.,-17%,.,.
O=S(=O)(Nc1nc2ccccc2nc1NC1CCCC1)c1ccc2c(c1)OCCO2,.,2%,.,.
Cn1nnnc1SCC(=O)N(Cc1cccs1)c1ccc2c(c1)OCCO2,.,0%,.,.
COc1ccc(C=O)cc1CSc1ccccn1,-7%,?,24µM*,4%
COc1ccc(CN2CCCCCC2)cc1OC,.,2µM*,-3%,6%
CCNc1c(NC(=O)NCC2CCCO2)c(=O)oc2ccccc12 (stereo unspecified),.,-24%,.,.
COc1nccnc1NS(=O)(=O)c1ccc(NC(=S)NC(=O)c2ccccc2)cc1,0%,35µM*,-7%,-33%
CCN(CC)c1ccc(S(=O)(=O)N2CCOCC2)cc1NC(=O)CSC(=S)N1CCCC1,?,-9%,13µM*,-30%
CCCCNc1nc(-c2ccc(NC(=O)CC)cc2)cs1,.,-12%,.,.
COC1/C=C\OC2(C)Oc3c(C)c(O)c4c(c3C2=O)C2(C=C(NC(=O)/C(C)=C\C=C/C(C)C(O)C(C)C(O)C(C)C(OC(C)=O)C1C)C4=O)OCC(=O)O2 (stereo unspecified),.,5µM*,.,.
c1coc(CSSCc2ccco2)c1,3%,?,12µM*,22µM*
CNC(=O)c1cc2c(cn1)[nH]c1ccccc12,-9%,35%,0%,5%
CCCn1c(=O)[nH]c(=O)c2c1nc(-c1cccc(C)c1)n2CCN1CCOCC1,.,-4%,.,.
COc1ccc(/C=C(/C#N)C(=O)Nc2ccccc2C)cc1C(=O)O,25%,4%,-3%,-13%
COc1cc(/C=C(\C#N)C(=O)Nc2ccc(OC(F)(F)F)cc2)cc(OC)c1OC,.,-2%,.,.
COc1ccc(C(=O)c2nc3c(n2O)CCCC3)cc1OC,-3%[0.501 µM],8.9µM*,2%,3%
Cc1ccc(OC(C)C(=O)Nc2ccc3c(c2)n(C)c(=O)n3C)c(C)c1 (stereo unspecified),-1%,45µM*,-11%,-5%
O=S(=O)(c1ccc(Br)cc1)N1CCN(Cc2ccco2)CC1,-20%,-5%,-9%,-4%
O=C(CNCc1cccc(Cl)c1)N1CCc2ccccc2C1,2%,?,-5%,-1%
Cc1ccsc1CNC(=O)CSCC#N,.,-11%,.,.
O=C(CCN1CCC(c2ccccc2)C1)c1cccc2ccccc12 (stereo unspecified),.,25µM*,.,.
Cc1ccc(S(=O)(=O)N2CC=C(C(=O)NC3CC3)CC2)cc1,-28%,-11%,21µM*,-15%
C=CCn1c(-c2cccnc2)n[nH]c1=S,11%,-22%,1%,-7%
COc1ccc(C2C(C#N)=C(N)OC3=C2C(=O)CCC3)cc1OC (stereo unspecified),1%,-6%,-10%,6%
SMILES,KAT2A inh,ALOX12 inh,PLK1 PBD block,VDR inh
Cc1ccc(CNC(=O)c2c(C)sc3ccn(CC(C)C)c(=O)c23)o1,.,10%,.,.
Cn1ncc(=S)[nH]c1=S,.,?,-22%,6%
CCCCc1cn([C@@H](CCCCN)C(=O)N2CCNCC2)nn1,-3%,?,21µM*,-22%
CSc1ccccc1C(=O)NCCC1=CCCCC1,.,-6%,.,.
COc1ccc(CNC(=O)c2ccc(C3Nc4ccccc4S(=O)(=O)N3)cc2)cc1OC (stereo unspecified),.,-25%,.,.
CCN(CC)S(=O)(=O)c1cccc(-n2c(O)c(C=Nc3ccccc3C(=O)O)c3ccccc3c2=O)c1,-16%,-28%,24µM*,-13%
Cc1cc(C)c2c(=O)n(CC(=O)Nc3ccc(Cl)cc3)sc2n1,?,1.3µM*,1.3µM*,40µM*
Cc1ccc(S(=O)(=O)/N=C(/NC(=S)Nc2cccc(C)c2)c2ccccc2)cc1,-6%,0%,?,?
Cc1cccc(N2NC3(CCCC(C)C3)NC2=S)c1C (stereo unspecified),.,8.9µM*,.,.
CCc1c(-c2ccc(Br)cc2)ncn1Cc1cccc(-c2ccccc2)c1,.,?,-13%,.

# High-throughput results (PubChem)
